# Measurements as given in PubChem BioAssay (NCATS).
# Records with an inconclusive call do not appear. A call without a number means that no potency is given here. Active and inactive are the calls of the source. Unless noted, calls come from the whole dose curve; as a rule, active = well fitted curve in the direction sought with a large enough effect; inconclusive = small, poorly fitted or top-dose-only effect, or another doubt; inactive = no such curve, though single readings can be large; an effect the other way counts as inactive or inconclusive.
# What was measured:
# [1] = molecular target: Cytochrome P450 2C19 (Homo sapiens) (UniProt P33261); assay: qHTS Assay for Inhibitors and Substrates of Cytochrome P450 2C19 (AID 899); note: nearly all actives have a fitted effect of over 60% in size
# Chain of Cytochrome P450 2C19 (Homo sapiens) (P33261 whole entry, looked up): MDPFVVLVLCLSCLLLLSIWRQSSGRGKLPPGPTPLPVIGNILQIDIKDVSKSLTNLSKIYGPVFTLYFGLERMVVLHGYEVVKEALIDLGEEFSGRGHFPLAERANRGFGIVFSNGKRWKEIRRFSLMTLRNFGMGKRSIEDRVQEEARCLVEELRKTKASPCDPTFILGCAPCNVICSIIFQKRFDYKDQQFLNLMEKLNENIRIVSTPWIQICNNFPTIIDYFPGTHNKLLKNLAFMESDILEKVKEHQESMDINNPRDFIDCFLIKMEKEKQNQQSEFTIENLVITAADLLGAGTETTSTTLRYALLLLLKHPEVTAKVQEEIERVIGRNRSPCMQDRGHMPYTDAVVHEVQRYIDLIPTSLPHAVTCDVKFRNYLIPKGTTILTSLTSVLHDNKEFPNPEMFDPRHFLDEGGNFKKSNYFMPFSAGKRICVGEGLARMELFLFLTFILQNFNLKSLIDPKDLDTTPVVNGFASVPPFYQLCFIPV
# Outline: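 NADPH-dependent conversion of Luciferin-H EGE (10uM, at KM) by 5nM enzyme in 50mM KPO4, 60 min at 37C following 10 min compound preincubation. Stopped with luciferin detection buffer; luminescence read after 20 min.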
# [2] = Confirmation and Secondary Assay for Modulators of Hemoglobin Beta Chain Splicing at IVS2 654 locus (AID 910);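 note: per-well total GFP intensity by laser scanning cytometry after 2-day treatment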
# Outline: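 HeLa cells stably carrying EGFP interrupted by mutant beta-globin IVS2-654 intron (CMV-driven) were treated with compound for 2 days at 37C; corrected splicing was scored as total peak GFP intensity per well (488 nm excitation, 500-520 nm emission).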
# [3] = Confirmation and Secondary Assay for Modulators of Hemoglobin Beta Chain Splicing at IVS2 705 locus (AID 930);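 note: HeLa cells stably expressing the EGFP-705 splicing reporter; GFP fluorescence per well restored by corrected splicing of the IVS2-705 intron in EGFP; series mostly up to about 46 µM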
# Outline: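 Stable HeLa line with EGFP disrupted by mutant beta-globin intron 2 (705). Overnight attachment, then 2 days of compound at 37C, 5% CO2. Signal: peak GFP intensity summed over objects 5-250 µm.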
# [4] = molecular target: Pyruvate kinase (Leishmania mexicana) (UniProt Q27686); assay: qHTS Validation Assay for Inhibitors of Leishmania Mexicana Pyruvate Kinase (AID 945)
# Chain of Pyruvate kinase (Leishmania mexicana) (Q27686 2-499 E452W): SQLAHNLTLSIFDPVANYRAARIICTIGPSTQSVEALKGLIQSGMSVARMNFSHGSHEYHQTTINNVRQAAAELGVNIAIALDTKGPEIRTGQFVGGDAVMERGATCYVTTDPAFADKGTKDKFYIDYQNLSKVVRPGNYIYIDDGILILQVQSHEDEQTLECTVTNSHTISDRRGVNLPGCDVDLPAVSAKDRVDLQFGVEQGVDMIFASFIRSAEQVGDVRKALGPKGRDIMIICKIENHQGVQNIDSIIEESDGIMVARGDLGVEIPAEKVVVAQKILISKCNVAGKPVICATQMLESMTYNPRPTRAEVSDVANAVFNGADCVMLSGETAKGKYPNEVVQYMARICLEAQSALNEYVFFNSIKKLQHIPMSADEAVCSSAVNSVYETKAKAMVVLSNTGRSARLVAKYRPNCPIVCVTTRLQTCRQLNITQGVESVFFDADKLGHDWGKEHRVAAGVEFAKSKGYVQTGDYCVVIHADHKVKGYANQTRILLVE
# Outline: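 Mutant LmPYK (E451W), 0.2 nM, plus 0.5 mM PEP and 0.1 mM ADP in 50 mM imidazole pH 7.2 containing 0.01% Tween 20 and 0.05% BSA. Incubated 1 h at room temperature; luminescence via PKLight, normalized to DMSO.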
# [5] = MultiTox-Fluor Cytotoxicity Assay - LYMP1-001 - Dead Cells (AID 946)
# Outline: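 Cytotoxicity as increased dead-cell protease fluorescence (bis-AAF-R110, 485/520 nm), read 60 min after MultiTox-Fluor reagent. Human lymphoblastoid line exposed 16 h; Hill-fitted AC50, with DMSO as 0% and 15 uM tetraoctylammonium bromide as 100%.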
# [6] = Cell Viability - LYMP1-002 - Assay at 16 hr (AID 948)
# Outline: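 LYMP1-002 human lymphoblastoid cells, 2500/well, were treated with compounds for 16 hr at 37 C in complete medium. Viability was read as intracellular ATP by CellTiter-Glo luminescence, and AC50 was derived from a Hill fit to concentration-response data.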
# [7] = molecular target: Pyruvate kinase PKM (Homo sapiens) (UniProt P14618); assay: qHTS Assay for Activators of Human Muscle Pyruvate Kinase (AID 954; active = well fitted curve in the direction sought with a large enough effect, not every such curve was filed as active)
# Chain of Pyruvate kinase PKM (Homo sapiens) (P14618 whole entry, looked up): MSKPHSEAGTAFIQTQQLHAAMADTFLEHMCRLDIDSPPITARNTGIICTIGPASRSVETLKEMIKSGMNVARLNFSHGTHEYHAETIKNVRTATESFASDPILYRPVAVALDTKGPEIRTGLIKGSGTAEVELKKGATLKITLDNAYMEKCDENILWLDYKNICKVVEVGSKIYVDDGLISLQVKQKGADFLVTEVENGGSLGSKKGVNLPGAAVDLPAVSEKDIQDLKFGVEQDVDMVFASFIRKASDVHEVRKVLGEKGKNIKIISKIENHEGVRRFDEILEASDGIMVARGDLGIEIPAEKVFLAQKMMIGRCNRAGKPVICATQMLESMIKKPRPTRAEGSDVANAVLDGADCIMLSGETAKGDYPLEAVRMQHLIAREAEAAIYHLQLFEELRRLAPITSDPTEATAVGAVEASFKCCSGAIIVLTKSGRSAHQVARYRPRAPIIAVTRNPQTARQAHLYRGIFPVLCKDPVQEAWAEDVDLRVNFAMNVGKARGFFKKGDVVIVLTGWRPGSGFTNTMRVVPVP
# Outline: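 ATP production by PKM2 detected via luciferase luminescence after 1 h room-temperature reaction (0.1 nM enzyme, PEP at Km 0.5 mM, ADP 0.1 mM, pH 7.2 imidazole buffer). Inhibition scaled to no-enzyme control; activation referenced to 0.3 nM enzyme wells.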
# [8] = molecular target: Alpha-galactosidase (Coffea arabica) (UniProt Q42656); assay: Counterscreen for Glucocerebrosidase Inhibitors: qHTS Assay for Coffee Bean alpha-Galactosidase at pH 4.5 (AID 957); note: series mostly up to about 77 µM
# Chain of Alpha-galactosidase (Coffea arabica) (Q42656 whole entry, looked up): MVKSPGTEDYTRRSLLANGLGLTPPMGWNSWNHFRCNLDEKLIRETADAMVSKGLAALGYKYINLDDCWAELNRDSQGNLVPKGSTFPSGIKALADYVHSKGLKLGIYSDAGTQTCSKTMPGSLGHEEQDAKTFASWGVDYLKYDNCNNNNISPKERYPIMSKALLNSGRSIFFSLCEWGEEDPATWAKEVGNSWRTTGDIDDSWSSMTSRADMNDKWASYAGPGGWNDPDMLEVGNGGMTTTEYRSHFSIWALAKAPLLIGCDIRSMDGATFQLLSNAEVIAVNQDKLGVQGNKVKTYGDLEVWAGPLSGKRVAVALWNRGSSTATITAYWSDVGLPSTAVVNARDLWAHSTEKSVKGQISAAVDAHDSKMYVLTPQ
# Outline: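 Fluorogenic read-out: 4-methylumbelliferone at Ex 365/Em 440 nm after NaOH/glycine stop (pH 10). Enzyme 2 nM, 4-MU-alpha-galactoside 80 uM, citrate buffer pH 4.5, 20 min RT; normalized to no-enzyme and enzyme controls.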
# [9] = MultiTox-Fluor Cytotoxicity Assay - LYMP1-002 - Dead Cells (AID 960); note: nearly all actives have a fitted effect of over 60% in size
# Outline: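 Readout: fluorescence at 485/520 from cell-impermeant bis-AAF-R110 cleaved by proteases leaking from damaged cells. LYMP1-002 lymphoblastoid line, 16 hr compound treatment at 37 C, concentration-response in qHTS format; Hill-equation AC50 values.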
# [10] = MultiTox-Fluor Cytotoxicity Assay - LYMP1-003 - Dead Cells (AID 961); note: nearly all actives have a fitted effect of over 70% in size
# Outline: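 Dead-cell protease release, detected as bis-AAF-R110 fluorescence at 485/520 nm, was measured in LYMP1-003 cells after 16 h compound treatment at 37 C. AC50 values came from Hill-modeled qHTS curves normalized to DMSO (0%) and 15 uM tetraoctylammonium bromide (100%).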
# [11] = MultiTox-Fluor Cytotoxicity Assay - LYMP1-003 - Live Cells (AID 962);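 note: cells exposed to compound for 16 hours at 37 °C; cytotoxic hits lower the live-cell protease signal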
# Outline: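 Readout: live-cell fluorescence (Ex/Em=405/510) from GF-AFC cleavage after 60 min MultiTox-Fluor reagent at room temperature. Lymphoblastoid LYMP1-003 cells, 16 hr compound treatment, 37 C. Concentration-response fitted to standard Hill equation for AC50.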
# [12] = Cell Viability - LYMP1-003 - Assay at 24 hr (AID 963)
# Outline: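 CellTiter-Glo luminescence (intracellular ATP) read after 24 hr, 37 C compound exposure of 2500 LYMP1-003 human lymphoblastoid cells/well in complete medium; qHTS concentration series; AC50 via standard Hill equation.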
# [13] = Cell Viability - LYMP2-001 (AID 921); note: series mostly up to about 92 µM; nearly all actives have a fitted effect of over 70% in size
# Outline: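 Human lymphoblastoid LYMP2-001 cells, 2500 per well, in complete medium, treated 24 h at 37 C. Viability from cellular ATP by CellTiter-Glo luminescence; AC50 from Hill-equation fits of qHTS concentration-response.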
# [14] = MultiTox-Fluor Cytotoxicity Assay - LYMP1-001 - Live Cells (AID 947)
# [15] = Cell Viability - LYMP1-003 - Assay at 40 hr (AID 964); note: series mostly up to about 92 µM; nearly all actives have a fitted effect of over 60% in size
# Outline: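 LYMP1-003 lymphoblastoid cells, 2500/well; 5 hr preincubation, 40 hr compound exposure, 37 C; CellTiter-Glo 30 min RT; luminescence; Hill-fit AC50. Positive control tetraoctylammonium bromide.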
# [16] = Cell Viability - LYMP2-003 (AID 965);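 note: cells exposed to compounds for 24 h before reading; nearly all actives have a fitted effect of over 50% in size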
# Outline: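 Human lymphoblastoid LYMP2-003 cells, 2500/well, exposed to compounds for 24 h at 37 C in complete medium. Viability read as intracellular ATP by CellTiter-Glo luminescence; AC50 from Hill-equation fits of qHTS concentration-response data.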
# [17] = molecular target: Muscarinic acetylcholine receptor M1 (Rattus norvegicus) (UniProt P08482); assay: qHTS Assay for Antagonists of Acetylcholine Muscarinic M1 Receptor: Measurement of IP-One Response (AID 944); note: potency is the fitted concentration of half-maximal effect; nearly all actives have a fitted effect of over 75% in size
# Chain of Muscarinic acetylcholine receptor M1 (Rattus norvegicus) (P08482 whole entry, looked up): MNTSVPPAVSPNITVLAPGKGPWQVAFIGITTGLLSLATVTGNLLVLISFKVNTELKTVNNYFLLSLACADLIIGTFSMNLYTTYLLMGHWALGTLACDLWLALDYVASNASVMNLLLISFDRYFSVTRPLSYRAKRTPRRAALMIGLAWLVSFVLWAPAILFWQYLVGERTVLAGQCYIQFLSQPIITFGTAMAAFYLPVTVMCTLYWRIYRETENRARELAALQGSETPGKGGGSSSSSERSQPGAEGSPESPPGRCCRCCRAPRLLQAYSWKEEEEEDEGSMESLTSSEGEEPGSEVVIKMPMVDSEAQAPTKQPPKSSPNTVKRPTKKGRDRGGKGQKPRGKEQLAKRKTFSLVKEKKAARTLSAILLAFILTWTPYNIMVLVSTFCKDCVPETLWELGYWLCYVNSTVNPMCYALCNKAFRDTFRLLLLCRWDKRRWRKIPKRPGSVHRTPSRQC
# Outline: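 Read-out: HTRF competition between d2-IP1 and Eu-cryptate anti-IP1 antibody, emission 620 and 665 nm. Stimulus was carbachol, EC80 (200 nM), for 30 min in M1-CHO cells (rat receptor), after 10 min compound pre-treatment.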
smiles,measurement,setting,value
O=C(O)CCCc1ccc(N(CCCl)CCCl)cc1,Potency,[1],inactive
same,outcome,[2],inactive
same,outcome,[3],inactive
same,outcome,[4],inactive
same,outcome,[5],inactive
same,outcome,[6],inactive
same,outcome,[7],inactive
same,outcome,[8],inactive
same,Potency,[9],inactive
same,outcome,[10],inactive
same,outcome,[11],inactive
same,outcome,[12],inactive
CCC1(c2ccc(N)cc2)CCC(=O)NC1=O (stereo not drawn),outcome,[2],inactive
same,outcome,[3],inactive
C[C@]1(O)CC[C@H]2[C@@H]3CCC4=CC(=O)CC[C@]4(C)[C@@]3(F)[C@@H](O)C[C@@]21C,outcome,[13],inactive
same,outcome,[5],inactive
same,outcome,[14],inactive
same,outcome,[6],inactive
same,Potency,[9],inactive
same,outcome,[10],inactive
same,outcome,[11],inactive
same,outcome,[12],inactive
same,outcome,[15],inactive
same,outcome,[16],inactive
CCC(C)(C)c1ccc(O)cc1,outcome,[13],inactive
same,outcome,[5],inactive
same,outcome,[14],inactive
same,outcome,[6],inactive
same,Potency,[9],inactive
same,outcome,[10],inactive
same,outcome,[11],inactive
same,outcome,[12],inactive
same,outcome,[15],inactive
same,outcome,[16],inactive
CC(C)N(CCC(C(N)=O)(c1ccccc1)c1ccccn1)C(C)C (stereo not drawn),outcome,[2],inactive
same,outcome,[3],inactive
CC(=O)N1CCN(c2ccc(OC[C@H]3CO[C@](Cn4ccnc4)(c4ccc(Cl)cc4Cl)O3)cc2)CC1,Potency,[17],8.91 µM (active)
same,outcome,[8],inactive
NC1CCN(c2cccc(Cl)n2)CC1,outcome,[8],inactive
C[C@]12CCC(=O)C=C1CC[C@@H]1[C@@H]2CC[C@@]2(C)[C@H]1CC[C@]2(C)O,outcome,[13],inactive
same,outcome,[14],inactive
same,outcome,[6],inactive
same,outcome,[10],inactive
same,outcome,[11],inactive
same,outcome,[12],inactive
same,outcome,[15],inactive
same,outcome,[16],inactive
Nc1cc(=O)[nH]c(N)n1,outcome,[8],inactive
CN=C(NC#N)NCCSCc1nc[nH]c1C,outcome,[8],inactive
NC(=O)N1c2ccccc2C=Cc2ccccc21,outcome,[8],inactive
Nc1ccc(S(=O)(=O)Nc2ccnn2-c2ccccc2)cc1,outcome,[8],inactive
Cc1ccc(Cl)c(Nc2ccccc2C(=O)O)c1Cl,outcome,[8],inactive
NCCCNCCSP(=O)(O)O,outcome,[8],inactive
Cc1cnc(NC(=O)C2=C(O)c3ccccc3S(=O)(=O)N2C)s1,outcome,[8],inactive
CNCCC=C1c2ccccc2CCc2ccccc21,outcome,[8],inactive
CC(C)C(=O)c1c(C(C)C)nn2ccccc12,outcome,[8],inactive
C1COC(NC(C2CC2)C2CC2)=N1,outcome,[8],inactive
NCCS(=O)(=O)O,outcome,[8],inactive
CN1CCC[C@@H]1c1cccnc1,outcome,[8],inactive
NC(=O)c1cnccn1,outcome,[8],inactive
FC(F)(F)c1ccccc1-n1ccnc1,outcome,[8],inactive
CCN1CCC[C@H]1CNC(=O)c1cc(S(N)(=O)=O)ccc1OC,outcome,[8],inactive
CC(C)NNC(=O)c1ccncc1,outcome,[8],inactive
CC(=O)O[C@H]1C(=O)[C@@]2(C)[C@H]([C@H](OC(=O)c3ccccc3)[C@]3(O)C[C@H](OC(=O)[C@H](O)[C@@H](NC(=O)c4ccccc4)c4ccccc4)C(C)=C1C3(C)C)[C@]1(OC(C)=O)CO[C@@H]1C[C@@H]2O,outcome,[8],inactive
CCn1nc(C(=O)O)c(=O)c2cc3c(cc21)OCO3,outcome,[8],inactive
CC(=O)c1ccc(S(=O)(=O)NC(=O)NC2CCCCC2)cc1,outcome,[8],inactive
C[N+](C)(C)CCCCCC[N+](C)(C)C,outcome,[8],inactive
CCOC(=O)CC(SP(=S)(OC)OC)C(=O)OCC (stereo not drawn),outcome,[13],inactive
same,outcome,[5],inactive
same,outcome,[14],inactive
same,outcome,[6],inactive
same,outcome,[10],inactive
same,outcome,[11],inactive
same,outcome,[12],inactive
same,outcome,[15],inactive
same,outcome,[16],inactive
CCOC(=O)c1cnc2c(cnn2CC)c1NN=C(C)C,outcome,[8],inactive
Nc1nc2ccc(OC(F)(F)F)cc2s1,outcome,[8],inactive
Nc1ccccc1,outcome,[13],inactive
same,outcome,[5],inactive
same,outcome,[14],inactive
same,outcome,[6],inactive
same,outcome,[10],inactive
same,outcome,[11],inactive
same,outcome,[12],inactive
same,outcome,[15],inactive
same,outcome,[16],inactive
CCCCCCCCCCCCCCCC(=O)NCCO,outcome,[8],inactive
CNCCCC12CCC(c3ccccc31)c1ccccc12,outcome,[8],inactive
O=C(O)CCCCCCCC(=O)O,outcome,[8],inactive
CN1[C@@H]2CC[C@H]1CC(OC(c1ccccc1)c1ccccc1)C2 (stereo partly drawn),outcome,[8],inactive
CC(=O)OCC(=O)[C@@]1(O)CC[C@H]2[C@@H]3CCC4=CC(=O)CC[C@]4(C)[C@H]3C(=O)C[C@@]21C,outcome,[8],inactive
Cc1nc2c([nH]1)c(=O)n(C)c(=O)n2Cc1ccco1,outcome,[8],inactive
O=c1[nH]c(=O)n([C@H]2C[C@H](O)[C@@H](CO)O2)cc1Br,outcome,[8],inactive
C[C@H](CS)C(=O)N1CCC[C@H]1C(=O)O,outcome,[8],inactive
COc1cc(NS(C)(=O)=O)ccc1Nc1c2ccccc2nc2ccccc12,outcome,[8],inactive
COc1cc(-c2ccc(=O)[nH]n2)ccc1OC(F)F,outcome,[8],inactive
O=c1[nH]cnc2[nH]ncc12,outcome,[8],inactive
CC[N+](CC)(CC)CCOc1cccc(OCC[N+](CC)(CC)CC)c1OCC[N+](CC)(CC)CC,outcome,[8],inactive
CC(C)(C)NC[C@H](O)COc1nsnc1N1CCOCC1,outcome,[8],inactive
Cc1scc2c1N(C(=O)CN1CCN(C)CC1)c1ccccc1NC2=O,outcome,[8],inactive
CC(C)Cc1ccc(C(C)C(=O)O)cc1 (stereo not drawn),outcome,[8],inactive
CCN(CC)CCNC(=O)c1ccc(N)cc1,outcome,[8],inactive
CN1C(C(=O)Nc2ccccn2)=C(O)c2ccccc2S1(=O)=O,outcome,[8],inactive
Cc1nc2ccccn2c(=O)c1CCN1CCC(C(=O)c2ccc(F)cc2)CC1,outcome,[8],inactive
CCN(CC)CCNC(=O)c1cc(S(C)(=O)=O)ccc1OC,outcome,[8],inactive
O=C(O)CN(CCN(CC(=O)O)CC(=O)O)CCN(CC(=O)O)CC(=O)O,outcome,[8],inactive
NC(N)=NC(=O)Cc1c(Cl)cccc1Cl,outcome,[8],inactive
CN1C(C)(C)CCCC1(C)C,outcome,[8],inactive
CCN(CC)C(=O)c1ccc(O)c(OC)c1,outcome,[8],inactive
O=C1NCC2(CCN(CCc3ccccc3)CC2)O1,outcome,[8],inactive
Clc1cccc(Cl)c1NC1=NCCN1,outcome,[8],inactive
CCN(CC)CCOC(=O)c1ccc(N)cc1,outcome,[8],inactive
CCO/C([O-])=N/c1c[n+](N2CCOCC2)no1,outcome,[8],inactive
COc1ccc2cc([C@H](C)C(=O)O)ccc2c1,outcome,[8],inactive
COc1ccc(C2CNC(=O)C2)cc1OC1CCCC1 (stereo not drawn),outcome,[8],inactive
COc1ccc2[nH]cc(CCNC(C)=O)c2c1,outcome,[8],inactive
CN(C)CCOC(=O)COc1ccc(Cl)cc1,outcome,[8],inactive
O=c1c(-c2ccc(O)cc2)coc2cc(O)cc(O)c12,outcome,[8],inactive
CN(C)C(=O)Oc1ccc[n+](C)c1,outcome,[8],inactive
NCCCCCC(=O)O,outcome,[8],inactive
CNC[C@H](O)c1cccc(O)c1,outcome,[8],inactive
CN1CCN(CCC=C2c3ccccc3Sc3ccc(S(=O)(=O)N(C)C)cc32)CC1,outcome,[8],inactive
CC(=O)Oc1cc(C(C)C)c(OCCN(C)C)cc1C,outcome,[8],inactive
NC(N)=Nc1nc(CSCC/C(N)=N/S(N)(=O)=O)cs1,outcome,[8],inactive
CN1CCN(CC(=O)N2c3ccccc3C(=O)Nc3cccnc32)CC1,outcome,[8],inactive
C[N+](C)(C)CCOC(N)=O,outcome,[8],inactive
N[C@@H](COP(=O)(O)O)C(=O)O,outcome,[8],inactive
